Measured values taken from PubChem BioAssay.
Active and inactive are the calls of the source. Unless noted, how the calls were made is not given here.

Experiments:
[1] = tested on: Wnt5a (protein binding on small-molecule microarray); experiment: small molecules binding Wnt5a protein – biophysical, small-molecule microarray, 635/667 nm fluorescence, primary screen (AID 1142); details: 635 nm fluorescence, higher = more signal;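 further: fluorescence read at 667 nm with signal to noise per printed feature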
[2] = ATP-based viability of Huh7 replicon cells – cell-based, CellTiter-Glo luminescence, basal, 48 h, cytotoxicity control for HCV replication inhibitor project, primary screen (AID 1143); details: higher = more signal, called active from +8 up or from −8 down;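 further: Huh7 hepatoma cells carrying a hepatitis C replication reporter with no stimulus; test concentration not given here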
[3] = Pseudomonas biofilm growth suppression – PAO1 strain, BacTiter-Glo luminescence, LB-PBS, primary screen (AID 1144); details: P. aeruginosa PAO1 biofilm, 12 h, higher = more signal
[4] = basal CRE-LacZ reporter activity in PC12 – cell-based, unstimulated, primary screen (AID 1145); details: no forskolin, luminescence, 4.5 h, higher = more signal, called active from +8 up or from −8 down
[5] = forskolin-driven CRE-LacZ activity in PC12 – cell-based, CRE-LacZ reporter, forskolin-stimulated, primary screen (AID 1146); details: luminescence, 4.5 h, higher = more signal, called active from +8 up or from −8 down;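 further: PC12 cells with 6xCRE LacZ reporter stimulated by forskolin 10 µM; beta-galactosidase reporter signal reflecting CREB driven transcription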
[6] = molecular target: Streptavidin (Streptomyces avidinii) (UniProt P22629); experiment: compounds binding control protein streptavidin – biophysical, small-molecule microarray, 635/667 nm fluorescence, artefact control for SMM compound annotation, primary screen (AID 1147); details: higher = more signal;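 further: signal reflects streptavidin binding to arrayed compounds as a control protein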
[7] = probe aInhba binding on compound microarray – biochemical, small-molecule microarray, 635/667 nm fluorescence, primary screen (AID 1148); details: higher = more signal;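 further: score merges 667nm spot fluorescence with signal-to-noise for antibody binding to printed compounds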
Torsin-1A (Homo sapiens) [8] = molecular target: Torsin-1A (Homo sapiens) (UniProt O14656); experiment: TOR1A wild-type binding on microarray – cell lysate, small-molecule microarray, lysate, 635/667 nm, primary screen (AID 1149); details: COS7 hTOR1A-WT lysate, 635 nm fluorescence, higher = more signal
Torsin-1A (Homo sapiens) [9] = molecular target: Torsin-1A (Homo sapiens) (UniProt O14656); experiment: torsin A mutant lysate binding on microarrays – cell lysate, small-molecule microarray, COS7 lysate, 635/667 nm fluorescence, primary screen (AID 1150); details: COS7 hTOR1A mutant lysate, 635 nm fluorescence, higher = more signal;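 further: score pools 667 nm emission and signal to noise measuring lysate protein binding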
[10] = tested on: Sonic hedgehog protein (Shh); experiment: Sonic hedgehog microarray binding compounds – biochemical, small-molecule microarray, 635/667 nm fluorescence, primary screen (AID 1151); details: 635 nm fluorescence, higher = more signal;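 further: Shh protein binding to compounds spotted on small-molecule microarray slides; score combines spot fluorescence intensity with signal-to-noise across triplicate slides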
[11] = optical density shifts of acrAB sulA E. coli – strain DRC41, OD650, 48 h, E. coli filamentation inducer project, primary screen (AID 1152); details: higher = more signal, called active from +8 up or from −8 down;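 further: E. coli MC1000 strain DRC41 lacking acrAB efflux pump and sulA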
[12] = probe aLefty1 binding on compound microarray – biochemical, small-molecule microarray, 635/667 nm fluorescence, primary screen (AID 1153); details: higher = more signal;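 further: score merges spot fluorescence with signal-to-noise ratio from the scanned slide images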
[13] = plasmodial surface anion channel blockers, osmotic lysis – cell-based, P. falciparum Indochina, OD700, 1 h, primary screen (AID 1154); details: P. falciparum Indochina infected RBC osmotic lysis, higher = more signal, called active from +8 up or from −8 down
[14] = plasmodial surface anion channel blockers, osmotic lysis – cell-based, P. falciparum Indochina, OD700, 2 h, primary screen (AID 1155);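 further: lysis reports solute entry through the parasite surface anion channel PSAC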; details: P. falciparum Indochina infected erythrocytes, higher = more signal, called active from +8 up or from −8 down
[15] = changes in parasitized red cell lysis, either direction – P. falciparum Indochina, OD700, 3 h, PSAC antagonist project, primary screen (AID 1156); details: P. falciparum-infected erythrocytes, osmotic lysis, higher = more signal, called active from +8 up or from −8 down
[16] = plasmodial surface anion channel blockers, osmotic lysis – cell-based, P. falciparum Indochina, OD700, 18 h, primary screen (AID 1157); details: P. falciparum Indochina infected erythrocytes, osmotic lysis OD700, 18 h; higher = more signal, called active from +8 up or from −8 down
[17] = S6 kinase pathway phospho-S6 level changes – cell-based, A549, cytoblot, luminescence, serum-stimulated, primary screen (AID 1158); details: 5 h, higher = more signal;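 further: serum-stimulated A549 lung adenocarcinoma cells; signal is phosphorylated S6 detected by cytoblot immunostaining with HRP secondary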
[18] = molecular target: NADPH oxidase 2 (Homo sapiens) (UniProt P04839); experiment: compounds shifting NOX2 Amplex Red fluorescence – cell-based, HEK293-NOX2, PMA-stimulated, NOX inhibitor project, primary screen (AID 1159); details: 45 min, higher = more signal, called active from +8 up or from −8 down; further: test concentration not given here
[19] = molecular target: NADPH oxidase 4 (Homo sapiens) (UniProt Q9NPH5); experiment: compounds shifting NOX4 Amplex Red fluorescence – cell-based, HEK293-NOX4, tetracycline-induced, NOX inhibitor project, primary screen (AID 1160); details: HEK293-NOX4, Amplex Red H2O2 fluorescence, 45 min; higher = more signal, called active from +8 up or from −8 down
[20] = molecular target: NADPH oxidase 5 (Homo sapiens) (UniProt Q96PH1); experiment: compounds shifting NOX5 Amplex Red fluorescence – cell-based, HEK293-NOX5, NOX inhibitor project, primary screen (AID 1161); details: HEK293-NOX5, ionomycin, 45 min, higher = more signal
Chain of NADPH oxidase 5 (Homo sapiens) (Q96PH1 whole entry, looked up): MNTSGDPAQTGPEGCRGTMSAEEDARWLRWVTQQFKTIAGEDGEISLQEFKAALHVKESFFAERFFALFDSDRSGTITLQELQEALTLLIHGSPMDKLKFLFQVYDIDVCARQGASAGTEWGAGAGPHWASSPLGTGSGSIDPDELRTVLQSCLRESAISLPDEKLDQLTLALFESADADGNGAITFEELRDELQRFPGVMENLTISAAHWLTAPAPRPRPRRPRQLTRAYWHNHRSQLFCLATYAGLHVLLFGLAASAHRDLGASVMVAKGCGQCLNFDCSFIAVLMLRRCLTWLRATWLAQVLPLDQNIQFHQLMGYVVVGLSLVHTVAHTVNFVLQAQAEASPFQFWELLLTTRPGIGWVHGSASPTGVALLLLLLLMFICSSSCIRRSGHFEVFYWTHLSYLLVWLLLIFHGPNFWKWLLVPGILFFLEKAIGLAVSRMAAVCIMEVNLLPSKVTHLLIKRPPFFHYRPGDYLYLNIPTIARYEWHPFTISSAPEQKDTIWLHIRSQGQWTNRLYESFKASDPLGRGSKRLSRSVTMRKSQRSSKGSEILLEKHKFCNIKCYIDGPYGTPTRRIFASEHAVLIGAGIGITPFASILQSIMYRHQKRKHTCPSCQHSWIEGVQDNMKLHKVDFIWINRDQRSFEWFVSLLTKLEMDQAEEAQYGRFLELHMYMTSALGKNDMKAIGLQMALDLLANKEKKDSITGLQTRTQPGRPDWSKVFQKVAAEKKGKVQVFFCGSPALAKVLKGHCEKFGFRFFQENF

Chain of NADPH oxidase 4 (Homo sapiens) (Q9NPH5 whole entry, looked up): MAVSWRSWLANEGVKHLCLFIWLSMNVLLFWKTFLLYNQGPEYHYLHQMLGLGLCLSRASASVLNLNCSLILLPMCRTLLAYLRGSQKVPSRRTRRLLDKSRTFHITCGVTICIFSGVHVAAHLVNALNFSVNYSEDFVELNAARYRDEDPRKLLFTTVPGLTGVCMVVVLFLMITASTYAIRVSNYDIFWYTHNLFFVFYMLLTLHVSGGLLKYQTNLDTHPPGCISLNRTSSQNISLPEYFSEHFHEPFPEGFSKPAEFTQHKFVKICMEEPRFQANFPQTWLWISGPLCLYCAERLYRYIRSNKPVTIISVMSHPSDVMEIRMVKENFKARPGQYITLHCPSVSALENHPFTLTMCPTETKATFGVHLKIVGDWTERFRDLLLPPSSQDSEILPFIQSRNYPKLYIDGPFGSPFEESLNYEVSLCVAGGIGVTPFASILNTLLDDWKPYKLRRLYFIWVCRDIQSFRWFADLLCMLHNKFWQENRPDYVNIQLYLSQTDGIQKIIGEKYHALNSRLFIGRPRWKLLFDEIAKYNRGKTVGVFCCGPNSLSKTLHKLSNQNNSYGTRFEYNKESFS
Chain of Torsin-1A (Homo sapiens) (O14656 whole entry, looked up): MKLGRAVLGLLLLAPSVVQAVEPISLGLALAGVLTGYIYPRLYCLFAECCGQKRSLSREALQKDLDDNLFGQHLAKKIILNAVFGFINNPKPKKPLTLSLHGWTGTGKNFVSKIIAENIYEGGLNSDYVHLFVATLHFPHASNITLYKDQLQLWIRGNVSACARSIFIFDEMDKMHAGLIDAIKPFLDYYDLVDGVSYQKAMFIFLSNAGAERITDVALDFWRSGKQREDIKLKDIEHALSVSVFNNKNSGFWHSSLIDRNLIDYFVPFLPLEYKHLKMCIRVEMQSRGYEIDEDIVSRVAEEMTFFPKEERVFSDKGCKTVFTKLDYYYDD
Chain of NADPH oxidase 2 (Homo sapiens) (P04839 whole entry, looked up): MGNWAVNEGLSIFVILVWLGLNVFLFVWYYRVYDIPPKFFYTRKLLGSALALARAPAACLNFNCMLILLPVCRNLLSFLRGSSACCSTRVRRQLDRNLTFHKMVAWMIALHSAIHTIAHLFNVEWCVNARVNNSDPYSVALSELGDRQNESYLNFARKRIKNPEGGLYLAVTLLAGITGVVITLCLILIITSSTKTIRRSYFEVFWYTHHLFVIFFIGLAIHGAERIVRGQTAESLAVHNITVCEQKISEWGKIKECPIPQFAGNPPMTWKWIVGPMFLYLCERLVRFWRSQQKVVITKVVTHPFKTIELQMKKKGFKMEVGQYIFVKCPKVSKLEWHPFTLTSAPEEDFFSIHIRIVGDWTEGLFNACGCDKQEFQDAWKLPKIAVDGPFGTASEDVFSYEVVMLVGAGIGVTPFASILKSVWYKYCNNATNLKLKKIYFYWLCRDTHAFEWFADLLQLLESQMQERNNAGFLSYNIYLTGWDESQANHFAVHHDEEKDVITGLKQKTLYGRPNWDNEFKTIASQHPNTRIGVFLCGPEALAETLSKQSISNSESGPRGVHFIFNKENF
Chain of Streptavidin (Streptomyces avidinii) (P22629 whole entry, looked up): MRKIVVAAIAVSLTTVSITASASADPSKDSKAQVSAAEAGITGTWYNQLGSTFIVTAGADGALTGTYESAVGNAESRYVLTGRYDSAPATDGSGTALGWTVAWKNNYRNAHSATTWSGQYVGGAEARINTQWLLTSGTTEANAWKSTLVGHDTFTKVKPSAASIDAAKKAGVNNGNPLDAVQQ

| Structure (SMILES) | composite z-score [1] | z-score [2] | z-score [3] | z-score [4] | z-score [5] | composite z-score [6] | composite z-score [7] | composite z-score (Torsin-1A (Homo sapiens) [8]) | composite z-score (Torsin-1A (Homo sapiens) [9]) | composite z-score [10] | z-score [11] | composite z-score [12] | z-score [13] | z-score [14] | z-score [15] | z-score [16] | z-score [17] | z-score [18] | z-score [19] | z-score [20] |
| --- | --- | --- | --- | --- | --- | --- | --- | --- | --- | --- | --- | --- | --- | --- | --- | --- | --- | --- | --- | --- |
| CC(C)OC(=O)C1=CCC(c2cccc(Cl)c2)O1 (stereo not given) | -0.593 | -5.17 (inactive) | -2.12 (inactive) | -0.471 (inactive) | -0.154 (inactive) | 0.245 | -0.191 | 1.07 | -0.268 | -1.49 | 0.504 (inactive) | -0.142 | 26 (active) | 6.53 (inactive) | 0.751 (inactive) | 0.296 (inactive) | 1.8 | -3.89 (inactive) | -2.1 (inactive) | -4.96 |
| CCOC(=O)C1=CC[C@@H](c2ccccc2)N(S(=O)(=O)c2ccc(C)cc2)[C@H]1c1ccc(C#N)cc1 | 0.344 | -2.07 (inactive) | 0.742 (inactive) | 1.42 (inactive) | 0.0633 (inactive) | 1.31 | 0.066 | -0.0412 | 0.389 | -0.428 | -1.38 (inactive) | 0.161 | 1.92 (inactive) | 0.858 (inactive) | 0.224 (inactive) | 0.705 (inactive) | -0.882 | 0.428 (inactive) | -1.1 (inactive) | 0.0836 |
| C=CCOC(=O)[C@@H]1[C@H]2C(=O)O[C@H](c3ccccc3)[C@H](c3ccccc3)N2[C@H](c2ccc(OCCOC(=O)[C@H]3C[C@H]4C(=O)N[C@@H](Cc5ccccc5)C(=O)N4[C@H]3c3ccc(O)cc3)cc2)[C@@]12C(=O)Nc1ccc(I)cc12 | 0.388 | -0.409 (inactive) | -0.00469 (inactive) | 5.82 (inactive) | 11.7 (active) | 0.593 | -0.0391 | 0.72 | 0.544 | 1.81 | -1.78 (inactive) | -0.539 | 6.54 (inactive) | 5.05 (inactive) | -2.73 (inactive) | 2.58 (inactive) | -1.77 | 3.07 (inactive) | 0.471 (inactive) | 3.69 |
| O=P(NCC1(CC2(c3ccccc3)CO2)CC1)(c1ccccc1)c1ccccc1 (stereo not given) | -0.402 | -0.814 (inactive) | 0.318 (inactive) | 0.197 (inactive) | 1.13 (inactive) | -0.767 | -0.0448 | -0.87 | -0.754 | -1.41 | -0.569 (inactive) | 0.315 | 0.0174 (inactive) | -0.505 (inactive) | 0.424 (inactive) | 0.297 (inactive) | -0.242 | -0.024 (inactive) | 0.266 (inactive) | -2.9 |
| CC1(C)C(=O)C(c2ccccc2)=C2CN3C(=O)N(CCc4ccccc4)C(=O)C3(Cc3ccccc3)C=C21 (stereo not given) | 0.114 | -1.13 (inactive) | -0.741 (inactive) | 0.576 (inactive) | 0.15 (inactive) | 0.982 | 0.134 | 0.736 | -0.244 | -1.07 | -1.23 (inactive) | 0.647 | 2.06 (inactive) | 0.541 (inactive) | 0.483 (inactive) | 0.861 (inactive) | -0.196 | -0.147 (inactive) | 0.405 (inactive) | -1.62 |
| CC(C)NC(=O)[C@@H]1c2ccccc2C(=O)N(C2CCCCC2)[C@H]1c1ccc(CO)cc1 | 0.242 | -1.17 (inactive) | 0.0353 (inactive) | -0.529 (inactive) | -0.579 (inactive) | -0.148 | 0.152 | 0.13 | -0.28 | 0.0045 | -0.359 (inactive) | -0.101 | -0.521 (inactive) | 0.169 (inactive) | -0.113 (inactive) | -0.136 (inactive) | -0.061 | 0.664 (inactive) | 0.822 (inactive) | 0.802 |
| COc1ccccc1CN1C(=O)c2ccccc2[C@](Cc2ccccc2I)(C(=O)NC2CC2)[C@@H]1c1ccc(CO)cc1 | 0.811 | -4.58 (inactive) | -0.0735 (inactive) | 0.324 (inactive) | -0.572 (inactive) | 0.662 | 0.0374 | 0.427 | 0.71 | 2.06 | 0.203 (inactive) | -0.25 | 11.4 (active) | 1.35 (inactive) | 2.38 (inactive) | 0.99 (inactive) | -0.154 | -0.975 (inactive) | -0.89 (inactive) | -2.08 |
| CCOC(=O)C[C@H]1[C@H](OC(=O)c2ccc(C(=O)c3ccccc3)cc2)[C@@H](NC(=O)c2ccc3ccccc3n2)c2cc(OCCCO)ccc2N1C(=O)c1ccc2ccccc2n1 | 0.211 | 0.0729 (inactive) | -0.754 (inactive) | 2.05 (inactive) | -1.22 (inactive) | 0.47 | 0.0778 | 0.323 | 0.134 | -0.0692 | 1.14 (inactive) | 0.464 | 5.2 (inactive) | 1.1 (inactive) | -0.327 (inactive) | 0.579 (inactive) | 0.495 | -0.0371 (inactive) | 0.532 (inactive) | 1.03 |
| COC(=O)[C@@]1(Cc2ccc(F)cc2)[C@H]2c3cc(C(=O)N4CCCC4)n(Cc4ccc(Cl)c(C(F)(F)F)c4)c3C[C@H]2CN1C(=O)c1ccccc1 | 1.99 | -2.95 (inactive) | 0.678 (inactive) | 0.204 (inactive) | 1.49 (inactive) | 2.28 | 1.35 | 0.0817 | 0.51 | -0.239 | -1.31 (inactive) | 1.99 | 3.16 (inactive) | 0.895 (inactive) | 0.923 (inactive) | 1.21 (inactive) | -0.256 | 0.71 (inactive) | 0.705 (inactive) | 1.31 |
